These results are taken from article PMC7862700, “An all-to-all approach to the identification of sequence-specific readers for epigenetic DNA modifications on cytosine”.

Common to all, as to assay: DAPPL (digital affinity profiling via proximity ligation, sequencing); 10 mM Tris-HCl pH 7.5, 50 mM NaCl, 1 mM DTT, 4% glycerol, room temperature, 30 min; GST-TFs on glutathione beads, 16-mer random dsDNA library, 0.1% formaldehyde crosslink after washing; high values mean tight binding
The target in one assay is T1, FEV (Homo sapiens, UniProt Q99581 1-238).
T1 sequence: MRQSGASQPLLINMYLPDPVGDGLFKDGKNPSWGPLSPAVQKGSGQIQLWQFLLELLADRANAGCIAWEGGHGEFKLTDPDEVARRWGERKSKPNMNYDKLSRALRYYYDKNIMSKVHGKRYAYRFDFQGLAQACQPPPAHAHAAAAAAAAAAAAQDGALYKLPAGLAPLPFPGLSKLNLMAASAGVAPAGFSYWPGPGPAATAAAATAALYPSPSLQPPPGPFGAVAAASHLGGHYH
The settings on record: protein: recombinant; tags: N-terminal GST; dsDNA, one strand shown. The essentials: (§1)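 Human transcription factors were made in yeast as GST fusions, captured on glutathione beads and barcoded with DNA. With a tag-only sample included, the pool was incubated with 200 nmole of a random double-stranded 16-mer DNA library in Tris/NaCl/DTT/glycerol buffer at room temperature for 30 min, then crosslinked with 0.1% formaldehyde after washing, ligated by proximity, amplified and sequenced. For binding signal, each hexamer's read frequency for a factor is divided by its frequency for the tag-only sample.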

For the next assay, the target named is ETV5 (Homo sapiens, UniProt P41161 1-510). As to conditions: protein: recombinant; tags: N-terminal GST; dsDNA, one strand shown. The gist of the method:
as §1

The next assay deals with HSF1 (Homo sapiens, UniProt Q00613 1-529). The settings on record: protein: recombinant; tags: N-terminal GST; chain copies: 3; dsDNA, one strand shown. The gist of the method:
as §1

The next assay deals with T2, SPIC (Homo sapiens, UniProt Q8N5J4 1-248).
T2 sequence: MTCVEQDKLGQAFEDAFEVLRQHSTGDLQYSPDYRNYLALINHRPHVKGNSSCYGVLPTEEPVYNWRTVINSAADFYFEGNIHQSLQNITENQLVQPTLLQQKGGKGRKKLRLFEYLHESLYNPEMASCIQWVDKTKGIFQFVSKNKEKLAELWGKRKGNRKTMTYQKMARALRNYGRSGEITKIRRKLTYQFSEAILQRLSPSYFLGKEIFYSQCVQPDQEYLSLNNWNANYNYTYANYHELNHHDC
The settings on record: protein: recombinant; tags: N-terminal GST; dsDNA, one strand shown. The gist of the method: as §1

For another assay, the target named is ELF4 (Homo sapiens, UniProt Q99607 1-663). The settings on record: protein: recombinant; tags: N-terminal GST; dsDNA, one strand shown. The gist of the method: as §1
ELF4, sequence (Q99607 whole entry): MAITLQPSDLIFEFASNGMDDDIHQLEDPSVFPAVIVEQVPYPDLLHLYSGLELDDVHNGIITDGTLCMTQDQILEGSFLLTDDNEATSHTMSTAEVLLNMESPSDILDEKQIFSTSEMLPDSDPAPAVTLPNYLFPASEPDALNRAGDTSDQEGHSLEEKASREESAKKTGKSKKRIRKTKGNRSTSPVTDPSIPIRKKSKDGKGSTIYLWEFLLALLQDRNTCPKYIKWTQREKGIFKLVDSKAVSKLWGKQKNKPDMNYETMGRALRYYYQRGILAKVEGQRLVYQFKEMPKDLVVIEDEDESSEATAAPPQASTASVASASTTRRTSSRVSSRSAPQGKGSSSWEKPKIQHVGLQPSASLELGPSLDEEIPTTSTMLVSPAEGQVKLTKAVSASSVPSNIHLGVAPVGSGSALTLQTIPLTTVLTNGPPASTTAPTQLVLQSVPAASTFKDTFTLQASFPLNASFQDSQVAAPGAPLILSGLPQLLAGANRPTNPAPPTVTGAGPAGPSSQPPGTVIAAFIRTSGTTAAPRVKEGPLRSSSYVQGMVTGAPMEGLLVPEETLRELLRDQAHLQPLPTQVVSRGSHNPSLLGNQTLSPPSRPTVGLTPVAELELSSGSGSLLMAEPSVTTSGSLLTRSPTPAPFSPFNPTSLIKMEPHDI
The target of another assay is T3, ELK4 (Homo sapiens, UniProt P28324-2 1-405).
T3 sequence: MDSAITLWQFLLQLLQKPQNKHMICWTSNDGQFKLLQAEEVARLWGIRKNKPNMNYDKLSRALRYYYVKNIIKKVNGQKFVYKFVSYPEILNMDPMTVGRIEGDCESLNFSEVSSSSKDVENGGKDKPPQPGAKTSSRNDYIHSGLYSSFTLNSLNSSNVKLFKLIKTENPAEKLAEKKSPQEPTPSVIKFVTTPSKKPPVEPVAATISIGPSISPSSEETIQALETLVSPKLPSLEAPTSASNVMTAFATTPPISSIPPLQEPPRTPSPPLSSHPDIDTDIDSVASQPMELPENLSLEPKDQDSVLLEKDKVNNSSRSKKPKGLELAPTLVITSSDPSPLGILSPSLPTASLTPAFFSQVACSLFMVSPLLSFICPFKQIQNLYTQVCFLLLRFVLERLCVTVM
As to conditions: protein: recombinant; tags: N-terminal GST; dsDNA, one strand shown. The gist of the method: as §1

In the next assay the target is T4, ETV2 (Homo sapiens, UniProt O00321 1-342).
T4 sequence: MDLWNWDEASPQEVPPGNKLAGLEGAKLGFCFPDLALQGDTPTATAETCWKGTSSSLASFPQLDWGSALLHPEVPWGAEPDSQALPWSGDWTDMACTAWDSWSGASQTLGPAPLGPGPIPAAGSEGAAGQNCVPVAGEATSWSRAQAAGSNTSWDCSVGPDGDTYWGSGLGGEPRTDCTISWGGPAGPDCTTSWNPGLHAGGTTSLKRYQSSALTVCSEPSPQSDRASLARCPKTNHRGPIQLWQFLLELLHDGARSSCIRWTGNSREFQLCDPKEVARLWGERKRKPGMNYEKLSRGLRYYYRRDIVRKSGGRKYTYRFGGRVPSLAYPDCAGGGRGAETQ
As to conditions: protein: recombinant; tags: N-terminal GST; dsDNA, one strand shown. The essentials: as §1

A further assay deals with T5, ELF3 (Homo sapiens, UniProt P78545 1-371).
T5 sequence: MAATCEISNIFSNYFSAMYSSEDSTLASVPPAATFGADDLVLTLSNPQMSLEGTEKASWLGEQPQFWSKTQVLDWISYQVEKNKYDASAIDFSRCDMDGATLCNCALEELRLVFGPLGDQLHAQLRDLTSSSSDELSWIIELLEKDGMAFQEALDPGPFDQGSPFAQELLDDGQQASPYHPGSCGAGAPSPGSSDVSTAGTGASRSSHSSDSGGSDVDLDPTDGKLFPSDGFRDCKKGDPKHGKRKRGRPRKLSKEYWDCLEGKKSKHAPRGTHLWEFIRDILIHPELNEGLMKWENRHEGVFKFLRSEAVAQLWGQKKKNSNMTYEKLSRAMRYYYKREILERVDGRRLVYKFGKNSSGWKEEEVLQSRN
The settings on record: protein: recombinant; tags: N-terminal GST; dsDNA, one strand shown. The essentials: as §1

In the next assay the target is CRX (Homo sapiens, UniProt O43186 1-299). As to conditions: protein: recombinant; tags: N-terminal GST; dsDNA, one strand shown. The gist of the method:
as §1

Another assay addresses ETV1 (Homo sapiens, UniProt P50549 1-477). As to conditions: protein: recombinant; tags: N-terminal GST; dsDNA, one strand shown. The gist of the method:
as §1

Another assay deals with T6, ERF (Homo sapiens, UniProt P50548 1-548).
T6 sequence: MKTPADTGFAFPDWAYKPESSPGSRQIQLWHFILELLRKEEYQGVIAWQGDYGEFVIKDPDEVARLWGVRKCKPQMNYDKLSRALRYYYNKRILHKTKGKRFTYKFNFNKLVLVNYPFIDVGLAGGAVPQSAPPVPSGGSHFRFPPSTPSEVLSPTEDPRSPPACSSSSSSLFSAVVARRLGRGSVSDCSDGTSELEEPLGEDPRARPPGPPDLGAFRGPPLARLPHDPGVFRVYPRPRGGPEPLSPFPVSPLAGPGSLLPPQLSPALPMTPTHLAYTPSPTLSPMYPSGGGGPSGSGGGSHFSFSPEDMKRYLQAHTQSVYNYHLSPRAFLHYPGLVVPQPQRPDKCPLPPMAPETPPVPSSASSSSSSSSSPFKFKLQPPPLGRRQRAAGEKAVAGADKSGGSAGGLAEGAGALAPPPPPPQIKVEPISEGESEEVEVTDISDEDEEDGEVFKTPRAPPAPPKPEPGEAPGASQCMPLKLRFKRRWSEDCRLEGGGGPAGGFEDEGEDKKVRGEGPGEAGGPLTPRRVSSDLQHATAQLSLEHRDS
The settings on record: protein: recombinant; tags: N-terminal GST; dsDNA, one strand shown. The gist of the method:
as §1

The next assay deals with T7, ETV3L (Homo sapiens, UniProt Q6ZN32 1-361).
T7 sequence: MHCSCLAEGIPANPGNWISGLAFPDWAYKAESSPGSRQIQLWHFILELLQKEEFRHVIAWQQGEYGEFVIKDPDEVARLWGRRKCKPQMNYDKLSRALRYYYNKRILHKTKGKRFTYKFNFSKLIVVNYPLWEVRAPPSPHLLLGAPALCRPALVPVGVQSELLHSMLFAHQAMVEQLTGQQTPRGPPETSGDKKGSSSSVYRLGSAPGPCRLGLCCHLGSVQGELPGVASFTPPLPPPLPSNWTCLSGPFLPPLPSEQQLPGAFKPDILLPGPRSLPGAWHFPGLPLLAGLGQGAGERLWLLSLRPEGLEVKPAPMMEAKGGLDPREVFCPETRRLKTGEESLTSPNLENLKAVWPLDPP
The settings on record: protein: recombinant; tags: N-terminal GST; dsDNA, one strand shown. The essentials:
as §1

Another assay addresses T8, ETS2 (Homo sapiens, UniProt P15036 1-469).
T8 sequence: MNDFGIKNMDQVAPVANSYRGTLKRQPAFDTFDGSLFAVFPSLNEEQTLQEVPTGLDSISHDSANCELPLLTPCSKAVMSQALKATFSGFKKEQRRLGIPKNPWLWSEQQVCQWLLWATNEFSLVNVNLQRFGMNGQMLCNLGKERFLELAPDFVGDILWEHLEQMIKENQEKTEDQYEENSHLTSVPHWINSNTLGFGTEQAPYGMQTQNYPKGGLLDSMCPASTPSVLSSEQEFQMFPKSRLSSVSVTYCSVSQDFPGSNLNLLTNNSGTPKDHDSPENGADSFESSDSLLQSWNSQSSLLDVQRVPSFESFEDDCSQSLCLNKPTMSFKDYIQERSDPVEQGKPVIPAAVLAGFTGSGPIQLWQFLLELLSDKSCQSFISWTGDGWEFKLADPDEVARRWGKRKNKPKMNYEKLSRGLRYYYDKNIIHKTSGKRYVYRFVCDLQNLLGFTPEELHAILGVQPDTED
The settings on record: protein: recombinant; tags: N-terminal GST; dsDNA, one strand shown. The essentials: as §1

The target of a further assay is T9, SPDEF (Homo sapiens, UniProt O95238 1-335).
T9 sequence: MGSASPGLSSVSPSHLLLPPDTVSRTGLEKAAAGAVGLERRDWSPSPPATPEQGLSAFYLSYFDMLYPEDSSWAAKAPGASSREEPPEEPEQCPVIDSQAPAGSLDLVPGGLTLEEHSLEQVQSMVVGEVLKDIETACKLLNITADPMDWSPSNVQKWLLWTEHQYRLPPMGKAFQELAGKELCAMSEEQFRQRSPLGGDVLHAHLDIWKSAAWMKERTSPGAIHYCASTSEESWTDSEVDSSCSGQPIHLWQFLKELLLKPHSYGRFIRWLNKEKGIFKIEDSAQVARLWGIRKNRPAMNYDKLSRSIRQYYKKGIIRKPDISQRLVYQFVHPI
As to conditions: protein: recombinant; tags: N-terminal GST; dsDNA, one strand shown. The essentials:
as §1

The target in another assay is T10, ETV7 (Homo sapiens, UniProt Q9Y603 1-341).
T10 sequence: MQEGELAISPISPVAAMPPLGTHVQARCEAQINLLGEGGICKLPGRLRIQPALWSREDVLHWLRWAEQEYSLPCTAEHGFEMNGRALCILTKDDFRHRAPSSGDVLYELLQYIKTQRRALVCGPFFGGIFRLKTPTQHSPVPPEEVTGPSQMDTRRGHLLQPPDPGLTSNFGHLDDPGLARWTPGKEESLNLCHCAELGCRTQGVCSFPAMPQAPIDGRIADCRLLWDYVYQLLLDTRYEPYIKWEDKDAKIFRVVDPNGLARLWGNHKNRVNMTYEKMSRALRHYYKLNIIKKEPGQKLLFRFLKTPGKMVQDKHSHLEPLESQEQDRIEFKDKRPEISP
As to conditions: protein: recombinant; tags: N-terminal GST; dsDNA, one strand shown. The gist of the method: as §1

The next assay has as its target T11, ELF5 (Homo sapiens, UniProt Q9UKW6-2 1-255).
T11 sequence: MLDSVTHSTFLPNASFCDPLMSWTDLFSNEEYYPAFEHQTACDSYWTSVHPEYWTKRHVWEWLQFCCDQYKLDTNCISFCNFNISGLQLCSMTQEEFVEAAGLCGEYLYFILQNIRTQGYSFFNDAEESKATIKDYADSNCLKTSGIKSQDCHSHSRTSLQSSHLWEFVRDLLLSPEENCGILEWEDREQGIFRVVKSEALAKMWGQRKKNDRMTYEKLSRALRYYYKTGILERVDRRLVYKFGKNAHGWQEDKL
As to conditions: protein: recombinant; tags: N-terminal GST; dsDNA, one strand shown. The gist of the method:
as §1

A further assay has as its target T12, ETV3 (Homo sapiens, UniProt P41162-2 1-143).
T12 sequence: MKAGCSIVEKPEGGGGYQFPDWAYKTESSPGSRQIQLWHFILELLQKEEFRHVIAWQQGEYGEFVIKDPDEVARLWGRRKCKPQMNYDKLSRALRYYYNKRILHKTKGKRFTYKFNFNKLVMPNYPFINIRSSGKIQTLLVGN
As to conditions: protein: recombinant; tags: N-terminal GST; dsDNA, one strand shown. The gist of the method: as §1

Another assay deals with ETV6 (Homo sapiens, UniProt P41212 1-452). As to conditions: protein: recombinant; tags: N-terminal GST; dsDNA, one strand shown. The gist of the method: as §1
ETV6, sequence (P41212 whole entry): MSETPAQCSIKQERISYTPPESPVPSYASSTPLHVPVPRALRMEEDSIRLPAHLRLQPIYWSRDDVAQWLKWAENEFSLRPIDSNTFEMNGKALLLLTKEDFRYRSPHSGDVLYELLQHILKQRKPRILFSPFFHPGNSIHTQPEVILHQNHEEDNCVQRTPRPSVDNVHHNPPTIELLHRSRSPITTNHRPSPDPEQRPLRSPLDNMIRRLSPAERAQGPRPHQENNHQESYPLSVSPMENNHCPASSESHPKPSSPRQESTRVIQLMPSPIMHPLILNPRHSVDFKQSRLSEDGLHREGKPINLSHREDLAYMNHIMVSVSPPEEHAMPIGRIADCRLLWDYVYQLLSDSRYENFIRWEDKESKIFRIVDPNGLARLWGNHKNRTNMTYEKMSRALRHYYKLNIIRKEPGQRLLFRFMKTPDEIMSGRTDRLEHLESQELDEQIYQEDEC

CRX, sequence (O43186 whole entry): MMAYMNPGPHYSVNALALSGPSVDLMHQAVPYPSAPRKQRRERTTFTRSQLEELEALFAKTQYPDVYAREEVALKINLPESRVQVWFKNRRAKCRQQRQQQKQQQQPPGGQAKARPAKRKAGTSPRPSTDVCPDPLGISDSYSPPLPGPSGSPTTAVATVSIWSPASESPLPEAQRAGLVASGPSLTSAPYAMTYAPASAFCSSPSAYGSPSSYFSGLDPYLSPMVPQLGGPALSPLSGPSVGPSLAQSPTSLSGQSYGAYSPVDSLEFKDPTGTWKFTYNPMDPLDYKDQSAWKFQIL
ETV5, sequence (P41161 whole entry): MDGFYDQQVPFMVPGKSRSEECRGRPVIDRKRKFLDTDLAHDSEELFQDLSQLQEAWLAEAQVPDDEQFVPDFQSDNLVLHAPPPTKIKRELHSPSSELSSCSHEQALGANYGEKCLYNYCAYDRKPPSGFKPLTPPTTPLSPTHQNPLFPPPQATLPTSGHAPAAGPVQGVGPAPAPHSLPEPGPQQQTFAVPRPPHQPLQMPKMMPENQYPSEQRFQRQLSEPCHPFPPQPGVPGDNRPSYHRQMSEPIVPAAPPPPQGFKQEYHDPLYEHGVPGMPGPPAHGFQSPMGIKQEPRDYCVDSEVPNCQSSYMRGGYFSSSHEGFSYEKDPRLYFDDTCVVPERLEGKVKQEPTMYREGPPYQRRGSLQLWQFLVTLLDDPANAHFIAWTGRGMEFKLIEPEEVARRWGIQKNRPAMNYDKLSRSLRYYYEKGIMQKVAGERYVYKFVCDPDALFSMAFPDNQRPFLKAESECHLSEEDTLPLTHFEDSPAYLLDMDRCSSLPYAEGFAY
ETV1, sequence (P50549 whole entry): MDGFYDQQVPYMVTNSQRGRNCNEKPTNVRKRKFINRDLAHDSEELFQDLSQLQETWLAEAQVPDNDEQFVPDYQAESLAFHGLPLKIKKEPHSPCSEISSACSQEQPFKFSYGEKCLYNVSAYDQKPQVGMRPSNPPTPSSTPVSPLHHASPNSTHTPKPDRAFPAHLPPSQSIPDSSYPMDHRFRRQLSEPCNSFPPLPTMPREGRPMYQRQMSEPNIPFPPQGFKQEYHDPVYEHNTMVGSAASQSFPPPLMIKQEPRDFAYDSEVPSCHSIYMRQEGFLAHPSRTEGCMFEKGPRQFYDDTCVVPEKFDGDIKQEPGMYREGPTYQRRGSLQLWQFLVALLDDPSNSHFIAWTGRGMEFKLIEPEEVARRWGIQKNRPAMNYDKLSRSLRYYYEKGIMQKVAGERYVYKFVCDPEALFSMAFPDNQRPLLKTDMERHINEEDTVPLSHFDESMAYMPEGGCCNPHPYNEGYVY
HSF1, sequence (Q00613 whole entry): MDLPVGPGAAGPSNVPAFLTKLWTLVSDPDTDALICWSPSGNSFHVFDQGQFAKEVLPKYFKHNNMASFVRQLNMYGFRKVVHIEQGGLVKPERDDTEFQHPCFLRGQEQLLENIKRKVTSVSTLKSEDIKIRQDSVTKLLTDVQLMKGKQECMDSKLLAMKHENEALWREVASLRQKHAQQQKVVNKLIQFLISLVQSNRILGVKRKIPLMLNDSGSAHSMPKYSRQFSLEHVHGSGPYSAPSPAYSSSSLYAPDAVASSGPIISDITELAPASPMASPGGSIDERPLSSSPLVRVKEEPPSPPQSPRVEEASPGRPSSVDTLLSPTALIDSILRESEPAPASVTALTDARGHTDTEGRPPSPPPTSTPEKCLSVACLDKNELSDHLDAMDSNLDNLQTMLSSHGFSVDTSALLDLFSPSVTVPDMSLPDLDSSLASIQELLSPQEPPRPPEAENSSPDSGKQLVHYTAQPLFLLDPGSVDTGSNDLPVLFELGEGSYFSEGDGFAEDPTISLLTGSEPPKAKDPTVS

For the sequence CTTGGT, the binding signal with FEV was 1.33 fold enrichment (6-mer frequency, TF over GST control); with ETV5 it was 1.46 fold enrichment (6-mer frequency, TF over GST control); in the assay with HSF1 it was 1.18 fold enrichment (6-mer frequency, TF over GST control); with SPIC, 1.61 fold enrichment (6-mer frequency, TF over GST control); in the assay with ELF4, 1.58 fold enrichment (6-mer frequency, TF over GST control); in the assay with ELK4, 1.53 fold enrichment (6-mer frequency, TF over GST control). Besides, the binding signal with ETV2 was 1.53 fold enrichment (6-mer frequency, TF over GST control); in the assay with ELF3, 1.51 fold enrichment (6-mer frequency, TF over GST control); with CRX it was 1.21 fold enrichment (6-mer frequency, TF over GST control); with ETV1, 1.53 fold enrichment (6-mer frequency, TF over GST control); in the assay with ERF, 1.34 fold enrichment (6-mer frequency, TF over GST control); with ETV3L it was 1.47 fold enrichment (6-mer frequency, TF over GST control). In addition, the binding signal in the assay with ETS2 was 1.45 fold enrichment (6-mer frequency, TF over GST control); with SPDEF, 1.51 fold enrichment (6-mer frequency, TF over GST control); with ETV7 it was 1.49 fold enrichment (6-mer frequency, TF over GST control); in the assay with ELF5, 1.37 fold enrichment (6-mer frequency, TF over GST control); with ETV3, 1.34 fold enrichment (6-mer frequency, TF over GST control); with ETV6, 1.44 fold enrichment (6-mer frequency, TF over GST control).
